Rows were chosen to be rich in hits. Some 7.9% of all compounds tested hit in one or more screens of this group.
KB-V1 MDR tox: qHTS assay for MDR1-selective chemotherapeutics: Primary screen using the drug-selected MDR subline cells KB-V1. Potency, µM (series often up to 46.1 µM), usual class: cytotoxic. 400,000 tested, 3.4% active. KB-V1 MDR cells viability, CellTiter-Glo, 72 h; also: nearly all actives have a fitted effect of over 60% in size
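Potencies derive from concentration-effect curves fitted to normalized luminescence (CellTiter-Glo) of KB-V1 cells treated for 72 h at 37 degrees C in phenol-red-free DMEM containing 10% FBS.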
KB-3-1 tox: qHTS assay for MDR1-selective chemotherapeutics: Primary screen using the parental adenocarcinoma cell KB-3-1; AID 1347075, 2019; KB-3-1 viability, CellTiter-Glo ATP luminescence, 72 h; Potency, µM (titrated, usually from 46.1 µM), actives largely listed as cytotoxic; 400,000 tested, 1.4% active; also: nearly all actives have a fitted effect of over 60% in size
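Cytotoxicity in the drug-sensitive parental line KB-3-1 was scored as loss of CellTiter-Glo luminescence following 72 h incubation with compound. Values come from curve fitting of normalized concentration-response data.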
HT1080-NT tox: qHTS for induction of synthetic lethality in tumor cells producing 2HG: qHTS for the HT-1080-NT fibrosarcoma cell line; Potency, µM (doses to about 46.1 µM), actives largely listed as cytotoxic; HT-1080-NT fibrosarcoma viability, CellTiter-Glo ATP luminescence, 48 h; 360,000 tested, 1.6% active;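 also: NT is the 2HG producing partner of a matched IDH1 knockdown line; nearly all actives have a fitted effect of over 55% in size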
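Read-out is CellTiter-Glo luminescence after 10 minutes at room temperature, following 48 hours' compound treatment of HT-1080-NT cells (750 cells/well, RPMI, 5% FBS, 37 degrees C).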
HT1080 IDH1KD tx: qHTS for induction of synthetic lethality in tumor cells producing 2HG: qHTS for the HT-1080-IDH1KD cell line | HT-1080 IDH1 knockdown viability, ATP luminescence, 48 h | Potency, µM (highest dose often 46.1 µM), most hits filed as cytotoxic | 360,000 tested, 2% active
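HT-1080-IDH1KD cells (IDH1 knocked down), 750/well in RPMI with 5% FBS, treated with compound 48 h at 37 degrees C. Viability by CellTiter-Glo luminescence, normalised to DMSO and no-cell wells; concentration-response curves classed.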
MCF10A rerep: A quantitative high throughput screen for small molecules that induce DNA re-replication in MCF 10a normal breast cells | 350,000 tested, 2.9% active | Potency, µM (series often up to 46.1 µM), hits mostly activators | MCF 10A DNA re-replication, Hoechst nuclear intensity, 48 h | AID 624296, 2012; also: nearly all actives have a fitted effect of over 50% in size
SW480 rereplic: A quantitative high throughput screen for small molecules that induce DNA re-replication in SW480 colon adenocarcinoma cells; SW480 DNA re-replication, Hoechst DNA content imaging, 48 h; Potency, µM (doses to about 46.1 µM), usual class: activators; 340,000 tested, 1.8% active; AID 624297, 2012; also: nearly all actives have a fitted effect of over 55% in size
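Image-based DNA-content assay: after two days of treatment, nuclei were labelled with the DNA dye Hoechst and imaged, and hits were compounds raising the count of nuclei showing high fluorescence intensity.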
A number is an active result; – = inactive; ? = inconclusive; · = not tested or not shown; [ ] = remark or other dose. Calls follow the shape of the dose curve; as a rule, active = well fitted curve in the direction sought with a large enough effect; inconclusive = small, poorly fitted or top-dose-only effect, or another doubt; inactive = no such curve, though single readings can be large; an effect the other way counts as inactive or inconclusive.

SMILES	KB-V1 MDR tox	KB-3-1 tox	HT1080-NT tox	HT1080 IDH1KD tx	MCF10A rerep	SW480 rereplic
COc1cc(/C=C(/C(=O)O)c2ccc(-c3ccccc3)cc2)cc(OC)c1OC	?	?	?	9.2µM	15µM	21µM
COc1ccc(C=NNC(=S)NN=Cc2ccc(OC)c(OC)c2)cc1OC	0.231µM	0.461µM	–	–	?	?
CC1=C(C(=O)N(C)C)CC(CC(=O)NCCCN(C)C)C(=O)N1CCC1=CCCCC1 (centres undefined)	?	–	–	–	·	·
N/N=C1\CCCc2c1[nH]c1ccc([N+](=O)[O-])cc21	4.61µM	?	–	–	–	?
COc1cccc(CN(C)C(=O)c2[nH]c(C)c(C(C)=O)c2C)c1OC	18µM	7.3µM	–	–	–	–
Cc1cc(C)c(C(=O)COC(=O)c2cccc(S(=O)(=O)NCc3ccccc3)c2)cc1C	18µM	–	–	–	–	–
CCCCCCN(C(=O)CCl)c1ccccc1	–	–	3.7µM	?	?	9.2µM
COc1ccc(NC(=O)C2Cc3c(-c4ccc5c(c4)OCO5)ccnc3O2)cc1OC (centres undefined)	–	?	?	16µM	·	·
CC(=O)Nc1cccc(C(=O)/C=C/c2ccc(N(C)C)cc2)c1	?	–	–	–	?	?
CCOCCOC(=O)C1=C(C)NC2=C(C(=O)CC(c3cccs3)C2)C1c1ccsc1 (centres undefined)	21µM	–	?	–	–	–
O=Cc1ccccc1OCc1ccc2c(c1)OCO2	–	?	?	?	?	18.4µM
COc1ccc(Cn2ccc3nc(C)c(C(=O)Nc4ccc(OC(F)(F)F)cc4)cc3c2=O)cc1	–	–	·	·	·	·
Cc1ccc(C(=O)Nc2ccc(NC(=O)c3cccs3)cc2)cc1[N+](=O)[O-]	–	–	–	–	–	–
Cc1cccc(C2=NN(c3ccccc3)[C@H](CO)[C@H]2c2ccc(Cl)cc2)c1	?	?	?	?	2.3µM	13µM
COc1ccc(-c2nn(-c3ccc(C)c(Cl)c3)c3c2cnc2cc(OC)c(OC)cc23)cc1	–	–	·	·	·	·
CC(=O)c1ccc(N2CCN(C(=O)c3ccc(Cn4c(=O)[nH]c5ccccc5c4=O)cc3)CC2)cc1	–	–	·	·	·	·
CCCCN(C)C(=O)C1CCC(Cn2c(=O)[nH]c3ccsc3c2=O)CC1 (centres undefined)	–	–	·	·	·	·
Cc1ccccc1OCCn1c(=O)sc2ccccc21	–	–	–	–	–	–
COc1ccc(Oc2nc3c(c(=O)n(C)c(=O)n3C)n2Cc2ccc(Cl)cc2Cl)cc1	–	–	·	·	·	·
Cc1ccc(NC(=O)CSc2nc3ccccc3nc2N2CCOCC2)c(C)c1	–	?	–	–	–	–
CCN(CC)c1nc(Nc2ccccc2)nc(Oc2ccc(C(=O)OC)cc2)n1	?	?	–	–	?	21µM
CCn1c(SCC(=O)N/N=C/C(C)=C\c2ccco2)nnc1-c1ccccc1	–	–	–	–	?	–
COc1ccccc1NS(=O)(=O)c1ccc(NN=C2CCCC2)c([N+](=O)[O-])c1	2.91µM	–	–	–	–	–
COCc1cc(=O)[nH]c(SCCS(=O)(=O)c2ccc(C)cc2)n1	–	–	–	–	–	–
CCc1c(C)c2ccc(OCC(=O)N(C)C)c(C)c2oc1=O	10µM	–	–	–	–	–
SMILES	KB-V1 MDR tox	KB-3-1 tox	HT1080-NT tox	HT1080 IDH1KD tx	MCF10A rerep	SW480 rereplic
CC(=O)N1N=C(c2ccccc2)CC1c1cn(C)c2ccccc12 (centres undefined)	23µM	–	–	–	–	–
C/C(CC(=O)Nc1ccc([N+](=O)[O-])cc1)=N\NC(=O)c1ccccc1O	–	–	–	–	?	–
Cc1ccc2nc(NC(=O)c3cccc(-c4cc5ccccc5oc4=O)c3)sc2c1	?	–	?	?	–	–
CCC(C)c1ccc(S(=O)(=O)N2CCN(C(C)C(=O)NC3CCCC3)CC2)cc1 (centres undefined)	5.8µM	–	–	–	–	–
CCN(Cc1ccc2c(c1)OCCO2)C(=O)CN1C(=O)NC2(CCCCC2)C1=O	18µM	–	–	–	–	–
CCCOc1ccc2c(CC)cc(=O)oc2c1C	13µM	–	–	–	–	–
COCc1c(C(=O)N2CCN(CCOc3ccccc3)CC2)oc2ccccc12	?	–	–[9.24 µM]	–	–	?
CCOc1ccc(NC(=O)c2c(OC)cccc2OC)cc1	–	–	–	–	0.651µM	–
COc1ccc(/C=C/C2=NNC(=O)CC2)cc1	0.41µM	1.5µM	–	–	–	–
COc1cc(NC(=O)Nc2cccn3nc(COCCO)nc23)cc(OC)c1OC	–	–	–	–	·	·
COCCn1c(C)cc(C(=O)COC(=O)c2n[nH]c3ccccc23)c1C	9.2µM	–	–	–	?	–
COc1ccc(NC(=O)CCc2c(C)nc3nc(CNC(=O)OC(C)(C)C)nn3c2C)cc1OC	?	–	·	·	·	·
COc1ccc(C(=O)CC(Nc2ccc([N+](=O)[O-])cc2)c2ccc(Cl)cc2)cc1 (centres undefined)	6.5µM	–	?	10µM	–	?
CC1(C)Cc2cccc(OCC(=O)NCCc3ccc(S(N)(=O)=O)cc3)c2O1	26µM	–	–	–	–	–
CN=c1sc2c(n1C)C(=O)c1ccccc1C2=O	?	?	18µM	?	8.2µM	13µM
COCCNC(=O)c1ccccc1NC(=O)Cc1ccccc1	–	–	–	–	–	–
C=CCSc1nnc(NC(=O)c2cccc(S(=O)(=O)N(C)c3ccccc3)c2)s1	16.4µM	–	–	–	?	–
Cc1ccc(NC(=O)c2cnc3sc(N4CCOCC4)nn3c2=O)cc1N(C)C	–	–	·	·	·	·
CSCCC(NC(=O)COc1ccccc1)C(=O)OCC(=O)c1ccccc1 (centres undefined)	–	–	–	–	–	–
CCCCN(CCCC)S(=O)(=O)c1ccc(C(=O)Nc2nnc(CSC)o2)cc1	?	?	–	?	10.3µM	?
C=CCn1c(O)c(N=NC(=O)CNC(=O)c2ccco2)c2ccccc21	?	?	?	21µM	18µM	16µM
COc1ccc(NC(=O)C2CCN(S(=O)(=O)c3ccc4c(c3)NC(=O)C(C)S4)CC2)cc1 (centres undefined)	–	–	?	?	?	–
Cc1ccc(NC(=O)CSc2ccccc2NC(=O)c2ccccc2Cl)cc1Cl	3.66µM	?	–	–	–	–
COc1cc(Cl)cc(/C=N\NC(=O)c2ccc3c(c2)OCO3)c1O	?	–	9.2µM	9.2µM	·	·
